Bioassay records from PubChem BioAssay.
An excerpt weighted towards active compounds, which were near 19% of everything screened.
HT1080 IDH1KD tx: qHTS for induction of synthetic lethality in tumor cells producing 2HG: qHTS for the HT-1080-IDH1KD cell line. HT-1080 IDH1 knockdown viability, ATP luminescence, 48 h. Potency, µM (titrated, usually from 46.1 µM), for inactives: at the highest dose activity, negative = toxicity, hits mostly cytotoxic. 360,000 compounds, 2% hits;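 further: potency means the concentration at half of the fitted maximal effect; 0% = DMSO wells and -100% = cell-free medium wells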
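In this qHTS, HT-1080 cells depleted of IDH1 are exposed for 48 h at 37 °C to compound titrations. Toxicity is scored from CellTiter-Glo luminescence, with DMSO as full viability and medium alone as none.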
IL1B secr inh: qHTS for Inhibitors of Inflammasome Signaling: IL-1-beta AlphaLISA Primary Screen. THP-1 LPS/ATP IL-1B secretion, AlphaLISA, 16 h; active compounds read low. activity change, % at 57.5 µM. 360,000 compounds, 4.7% hits. AID 743279, 2014; in the data active means activity change below about -50%; inconclusive means mostly about -30% to -49%
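Secreted IL-1B measured by AlphaLISA bead assay after 16 h compound exposure of THP-1 cells; compounds (final up to 57.5 uM) added 1 h before LPS (250 ng/mL) and ATP (1.25 mM) stimulation; lower signal means less secretion.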
HT1080NT lethal: qHTS for induction of synthetic lethality in tumor cells producing 2HG: qHTS for the HT-1080-NT fibrosarcoma cell line; AID 686970, 2013; HT-1080-NT fibrosarcoma viability, CellTiter-Glo ATP luminescence, 48 h; Potency, µM (titrated, usually from 46.1 µM), without a hit: at the highest dose activity, negative = less viability, usual class: cytotoxic; 360,000 compounds, 1.6% hits;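 further: NT is the 2HG producing partner of a matched IDH1 knockdown line; potency means the concentration at half of the fitted maximal effect; 0% = DMSO-treated cells and -100% = media-only wells without cells; nearly all actives have a fitted effect of over 55% in size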
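HT-1080-NT; 750 cells/well; 5% FBS RPMI; 48 h compound, 37 degrees C; CellTiter-Glo luminescence; curve fitting and curve-class assignment.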
TDP1 cell noCPT: qHTS for Inhibitors of human tyrosyl-DNA phosphodiesterase 1 (TDP1): qHTS in cells in absence of CPT. Potency, µM (titrated, usually from 46.2 µM), for inactives: at the top dose activity change, negative = growth inhibition, actives largely listed as inhibitors. DT40 Tdp1-/- hTDP1 cells, no CPT, ATP luminescence, 48 h. AID 686978, 2013. 420,000 compounds, 15% hits; further: potency means the concentration at half of the fitted maximal effect; nearly all actives have a fitted effect of over 55% in size
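Camptothecin absent (DMSO only). Human TDP1-complemented DT40 knockout cells, 400 cells/well, 37 °C for minimum 48 hr; ATP measured via CellTiter-Glo, 30 min dark incubation, luminescence.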
TDP1 cell CPT: qHTS for Inhibitors of human tyrosyl-DNA phosphodiesterase 1 (TDP1): qHTS in cells in presence of CPT. chicken DT40 Tdp1-/-;hTDP1 cells + 20 nM CPT, ATP luminescence, 48 h. Potency, µM (highest dose often 46.2 µM), for inactives: at the highest dose activity change, negative = growth inhibition, actives largely listed as inhibitors. 420,000 compounds, 12% hits; further: potency means the concentration at half of the fitted maximal effect; nearly all actives have a fitted effect of over 55% in size
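Chicken DT40 Tdp1-/- cells complemented with human TDP1, 400 cells/well, exposed to compounds plus 20 nM camptothecin for at least 48 h at 37 C; viability read as ATP content by CellTiter-Glo luminescence.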
Starred values were filed as active, the others as inactive; ? = inconclusive; · = no result given; [ ] = remark or other dose. Unless noted, the call rests on the fitted dose curve; in most records, active means well fitted curve in the direction sought with a large enough effect; inconclusive means small, poorly fitted or top-dose-only effect, or another doubt; inactive means no such curve, though single readings can be large; an effect the other way counts as inactive or inconclusive. Unless noted, on the % scale 0 is the no-effect control and ±100 the full control effect.

SMILES | HT1080 IDH1KD tx | IL1B secr inh | HT1080NT lethal | TDP1 cell noCPT | TDP1 cell CPT
COC(=O)c1ccc(Cn2cnc3c(Cl)ncnc32)cc1 | 8.5% | -93.7* | ? | ? | ?
Cc1ccc(CNC(=O)c2ccc(NC(=O)c3nsc4ccccc34)cc2)cc1 | · | · | · | -15.0% | 10.3%
Cc1cc(C)c(S(=O)(=O)N2CCCCC2)cc1N(C)S(=O)(=O)c1ccc(Cl)cc1 | -5.9% | ? | -2.8% | 16.4µM* | 23.1µM*
CCCN(CCC)C(=O)CCSCCC(=O)N(CCC)CCC | 8.8% | -0.8 | 2.7% | ? | -23.6%
CN(CC(=O)Nc1cccc(F)c1)C(=O)/C=C/c1ccc(Br)s1 | -1.1% | -28.9 | -14.2% | -28.6% | ?
CCCC(=O)N1CCCC1(C)C(=O)Nc1cc(C)ccc1C (stereo unspecified) | 20.2% | 28.3 | ? | -0.4% | 1.8%
Cc1csc(N2CCCC2c2nc3cc(Cl)c(N4CCCCC4)cc3n2CCOCCO)n1 (stereo unspecified) | 3.6% | ? | 2.5% | 6.1% | ?
COc1ccc(Cc2nnc(NC(=O)C3CC(=O)N(c4ccccc4)C3)s2)cc1OC (stereo unspecified) | -13.1% | 27.6 | -5.8% | -19.5% | -0.5%
Cc1cc(=O)oc2cc(OCC(=O)Nc3ccccc3C(=O)O)ccc12 | -9.5% | 9.0 | -29.5% | -15.0% | 11.2%
CCC(C)Sc1nc2c(c(=O)[nH]1)C(c1cccs1)C1=C(CCCC1=O)N2 (stereo unspecified) | -18.5% | -10.3 | -28.0% | 20.6µM* | ?
CCN(CC)c1nc2c(c(=O)n(C)c(=O)n2C)n1CC(=O)c1ccccc1 | 5.5% | 43.0 | -5.4% | 23.1µM* | ?
Cc1ccc(-n2c3nc(=O)[nH]c(=O)c-3cc3cc([N+](=O)[O-])ccc32)cc1 | ? | -107.2* | ? | 5.17µM* | 5.8µM*
COc1ccccc1-c1nc(C#N)c(N2CCC(Cc3ccccc3)CC2)o1 | -13.7% | -4.0 | -16.1% | 18.4µM* | ?
Cc1cnc(-n2ncc(C(=O)NCCN3CCOCC3)c2-c2cccs2)nc1-c1ccc(F)cc1 | · | · | · | -28.8% | 8.6%
O=C(Nc1ccc(Cl)cc1)N(Cc1nc2ccccc2c(=O)[nH]1)Cc1cccs1 | -18.4% | ? | -11.6% | 20.6µM* | ?
O=C(COC(=O)c1ccccc1)Nc1cccc(S(=O)(=O)N2CCCCC2)c1 | -1.0% | 1.0 | 4.9% | 6.0% | 6.0%
Cc1ccc(C)c(Cn2c3ccccc3c3cnn(CC(=O)NC4CCC(C)CC4)c(=O)c32)c1 (stereo unspecified) | · | · | · | 13µM* | 10.3µM*
COc1ccc(NC(=O)COC(=O)c2cc3c(s2)CCC3)cc1 | 3.0% | 14.1 | -1.9% | ? | 16.4µM*
O=C1Cc2c(-c3ccccc3)cc(-c3cccc(Cl)c3)nc2-c2ccccc2N1 | -9.9% | 0.0 | -2.1% | ? | 20.6µM*
CC(=O)N1N=C(c2ccncc2)CC1c1ccccc1O (stereo unspecified) | 6.0% | 105.7 | 8.2% | 0.2% | 10.7%
COc1cc(C(=O)NCC2(c3ccccc3)CCCC2)cc(OC)c1OC | 8.2% | 6.3 | 29.9% | 14.6µM* | 14.6µM*
COc1cc(Nc2ncc3c(n2)CCN(Cc2cccc(C)c2)C3)cc(OC)c1 | · | · | · | 3.26µM* | 3.66µM*
Cc1cccc(C)c1NC(=O)c1cccc2c1-c1ccccc1C2=O | 10.5% | 1.1 | -1.8% | ? | ?
COc1ccc(NC(=O)N(Cc2cccnc2)Cc2ccccc2Cl)c(OC)c1 | -1.2% | -25.3 | 0.0% | ? | 18.4µM*
Cc1ccccc1CC(=O)Nc1ccc(S(=O)(=O)N2CCN(C)CC2)cc1 | -0.7% | -5.7 | 9.3% | -10.6% | -0.5%
SMILES | HT1080 IDH1KD tx | IL1B secr inh | HT1080NT lethal | TDP1 cell noCPT | TDP1 cell CPT
CNC(=O)C(=O)NCCCN1CCOCC1 | -1.4% | 14.7 | -1.1% | -8.3% | -3.6%
c1csc(Cn2c(-c3cccs3)nc3ccccc32)c1 | -10.8% | -18.9 | 0.9% | -16.7% | ?
Oc1ccc(Cl)cc1-c1cc(C(F)(F)C(F)F)nc(-c2ccccc2)n1 | -4.3% | 13.9 | 1.5% | 16.4µM* | 29.1µM*
COc1ccc(CN2C(=NC(=O)c3ccccc3)SC3CS(=O)(=O)CC32)cc1OC (stereo unspecified) | -13.8% | -56.7* | -7.9% | 4.2% | 0.1%
O=C(CSc1nnc(COc2ccc(Cl)cc2)o1)N1c2ccccc2CCc2ccccc21 | ? | ? | -22.0% | 14.6µM* | ?
Cc1cc(C)c(S(=O)(=O)N2CCN(C(=O)c3ccccc3OCc3c(C)noc3C)CC2)c(C)c1 | -0.4% | ? | -7.2% | -29.5% | ?
COCc1c(C#N)c(NCCc2ccccc2)nc(C)c1[N+](=O)[O-] | -1.5% | 26.8 | -7.0% | ? | ?
O=C(c1ccccc1)N1N=C(c2ccccc2)CC1c1ccccc1O (stereo unspecified) | 25.9µM* | -108.0* | 23.1µM* | ? | 23.1µM*
O=S(=O)(NCc1cccs1)c1ccccc1Cl | -9.9% | 10.4 | -0.5% | -1.9% | -2.2%
CCOC(=O)C1=CCN(S(=O)(=O)c2ccc(Cl)cc2)C1c1ccccc1 (stereo unspecified) | -16.0% | 8.1 | -7.9% | ? | ?
Cn1c(COc2ccc(Cl)cc2)nnc1SCc1ncc(-c2ccccc2)o1 | -20.4% | -12.5 | -0.7% | 16.4µM* | ?
Cc1ccc(NC(=O)CCC(=O)c2ccc(Cl)s2)nc1 | 1.6% | 16.9 | 7.2% | -1.3% | 2.8%
CC(C)=CCC/C(C)=C/CNC(=O)C[C@H]1C[C@H](C(=O)N2CCOCC2)[C@@]2(CCC3CCCC3)c3[nH]c4cc(-c5ccco5)ccc4c3CCN2C1=O | -13.0% | -22.1 | -13.2% | ? | 18.4µM*
COc1ccc(S(=O)(=O)N2CCCC(C(=O)NCc3cccnc3)C2)cc1OC (stereo unspecified) | -16.1% | 49.3 | -8.8% | -21.9% | -11.2%
CCCCCC(=O)Nc1ccc(N2CCN(C(=O)c3ccccc3)CC2)cc1 | -1.5% | -12.5 | 1.1% | ? | -9.9%
O=C(CCC1CCCN(C(=O)c2ccco2)C1)NCc1ccccc1F (stereo unspecified) | -28.6% | 24.0 | -14.5% | ? | 18.4µM*
COC(=O)[C@]12CCCCC=C1N(CCC1=CCCCC1)C(=O)[C@H](CC(=O)N1CCN(C(=O)c3ccco3)CC1)C2 | -17.3% | -15.4 | -13.7% | 25.9µM* | ?
CC(C)Cc1nc(N2CCN(C(=O)c3ccco3)CC2)c(C#N)c2c1CCCC2 | ? | -27.3 | ? | ? | 23.1µM*
O=C(NC(NCc1ccccc1)C(Cl)(Cl)Cl)c1cccnc1 (stereo unspecified) | -0.2% | 14.5 | 10.3% | -18.4% | -13.5%
N=C(N)SCc1ccc(Cl)c2ccccc12 | -8.8% | -101.1* | -13.5% | ? | ?
Cc1ccccc1S(=O)(=O)N1C[C@H]2CON(C)[C@H]2C[C@H]1c1cccc(N2CCOCC2)c1 | -1.5% | -8.8 | -1.0% | -16.3% | -11.0%
Cc1cc(C)cc(NC(=O)CCCc2nc(-c3ccco3)no2)c1 | · | · | · | -4.4% | 30.8%
